{"source": "paper PMC5540273", "about": "(PLoS ONE, 2017);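 further: KINOMEscan kinase panel screen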"}
{"system": "DYRK1B", "settings": "concentration: 1 μM,replicates: in singlicate; n = 1", "units": {"%Inh": "%"}}
{"smiles": "CNC(=O)c1ccccc1Nc1nc(Nc2cccc(CS(C)(=O)=O)c2)ncc1C.O=CO", "note": "[GSK1520489]", "%Inh": 83}
{"smiles": "O=C(Nc1n[nH]c2cc(-c3ccco3)ccc12)C1CC1", "note": "[SB-737447]", "%Inh": 0}
{"smiles": "CSc1nccc(-c2c(-c3ccc(F)cc3)ncn2CCCN2CCOCC2)n1.Cl", "note": "[SB-217146]", "%Inh": 12}
{"smiles": "COc1cccc(CNC(=O)NC2CCN(c3ccnc(Nc4cc(OC)c(OC)c(OC)c4)n3)C2)c1", "note": "(stereo not shown) [GSK1379765]", "%Inh": 17}
{"smiles": "Cn1cc(-c2cccc3c(N)c(C(N)=O)nnc23)cn1", "%Inh": 8}
{"smiles": "Cc1ccc(Nc2ccnc(Nc3ccc4c(c3)CS(=O)(=O)C4)n2)cc1O.Cl", "note": "[GW579362]", "%Inh": 48}
{"smiles": "CC(C(=O)NC1CCN(c2ccnc(Nc3ccc(F)cc3)n2)C1)c1ccc(Cl)cc1", "note": "(stereo not shown) [GSK1379713]", "%Inh": 12}
{"smiles": "COc1cc2c(Nc3ccc(NC(=O)c4ccccc4)cc3)ncnc2cc1OCCCN1CCOCC1", "note": "[GSK301329]", "%Inh": 0}
{"smiles": "N#Cc1cccc(C(=O)NC2CCN(c3ccnc(Nc4ccc(F)cc4)n3)C2)c1", "note": "(stereo not shown) [GSK1379708]", "%Inh": 0}
{"smiles": "CN1CCN(CCCNc2nccc(-c3c(-c4ccc(F)cc4)nn4cc(C(N)=O)ccc34)n2)CC1", "note": "[GW622475]", "%Inh": 100}
{"smiles": "O=C(Nc1cccc(C(F)(F)F)c1)c1cccc(Oc2ccc3nccn3n2)c1", "%Inh": 14}
{"smiles": "COC(=O)Nc1nc2cc(Oc3ccc(NC(=O)Nc4cc(C(F)(F)F)ccc4Cl)cc3)ccc2[nH]1.Cl", "note": "[GW697465]", "%Inh": 0}
{"smiles": "Cn1ccc2ncnc(Oc3ccc(NC(=O)Nc4ccnc(C(F)(F)F)c4)c(Cl)c3)c21", "%Inh": 53}
{"smiles": "Cc1cccc2c(-c3ccncc3)c(-c3ccc(F)cc3)nn12.Cl", "note": "[GW461487]", "%Inh": 0}
{"smiles": "COc1cccc(C2=C(Nc3cccc(Cl)c3)C(=O)NC2=O)c1", "note": "[SB-341556]", "%Inh": 0}
{"smiles": "OCCn1cc(-c2cnc3nnn(Cc4ccc5ncccc5c4)c3n2)cn1", "%Inh": 19}
{"smiles": "CC(=O)c1c(-c2ccncc2)[nH]c(-c2ccncc2)c1C", "note": "[GW493036]", "%Inh": 100}
{"smiles": "Cn1ccc2ncnc(Oc3ccc(NC(=O)Nc4cncc(C(F)(F)F)c4)c(Cl)c3)c21", "%Inh": 5}
{"smiles": "O=c1[nH]cc(-c2ccc(O)cc2)c2sc(-c3ccncc3)cc12", "note": "[GSK1033723]", "%Inh": 84}
{"smiles": "COC(=O)c1cccc(NC(=O)NC2CCN(c3ccnc(NCc4ccc(F)cc4)n3)CC2)c1", "note": "[GSK1379860]", "%Inh": 21}
{"smiles": "Cn1ccc2ncnc(Oc3ccc(NC(=O)Nc4cccc(C(F)(F)F)c4)c(F)c3)c21", "%Inh": 0}
{"smiles": "Cl.c1ccc(Oc2ccc(Nc3ccnc4cc(-c5ccc(CN6CCNCC6)o5)ccc34)cc2)nc1", "note": "[GW567142]", "%Inh": 0}
{"smiles": "CS(=O)(=O)c1cccc(CNc2nc(Nc3ccc4c(c3)[C@@H]3C[C@@H]4CNC3=O)ncc2C(F)(F)F)c1", "%Inh": 6}
{"smiles": "C[C@@H](Oc1cc(-n2cnc3ccc(-c4ccncc4)cc32)sc1C(N)=O)c1ccccc1Cl", "note": "[GSK483724]", "%Inh": 91.5}
{"smiles": "CCOC(=O)N1CCC(n2cnc(-c3ccc(F)cc3)c2-c2ccnc(N)n2)CC1", "note": "[SB-219952]", "%Inh": 30}
{"smiles": "Cn1ccc2ncnc(Oc3ccc(NC(=O)Nc4cc(C(C)(C)C)on4)c(Cl)c3)c21", "%Inh": 39}
{"smiles": "Cc1n[nH]c2cc(Nc3ccnc(Nc4cccc(CN5CCOCC5)c4)n3)ccc12", "note": "[GW682569]", "%Inh": 4}
{"smiles": "NC(=O)c1ccc(-c2cc3ncnc(SCC(=O)O)c3s2)cc1", "%Inh": 57}
{"smiles": "Cc1ccc(CC(=O)N2CCc3cc(-c4cn(C)c5ncnc(N)c45)ccc32)cc1", "note": "[GSK2634758]", "%Inh": 0}
{"smiles": "COc1ccc(Nc2nccc(N3CCC(NC(=O)c4cccc(C#N)c4)C3)n2)cc1", "note": "(stereo not shown) [GSK1379730]", "%Inh": 39}
{"smiles": "Cn1ccc2ncnc(Oc3ccc(NC(=O)Nc4cccc(C(F)(F)F)c4)c(Cl)c3)c21", "%Inh": 49}
{"smiles": "O=C(Nc1ccccc1)c1cccc(Oc2ccc3nccn3n2)c1", "%Inh": 28}
{"smiles": "Cn1ccc2ncnc(Oc3ccc(NC(=O)Nc4cnn(C(C)(C)C)c4)c(Cl)c3)c21", "%Inh": 62}
{"smiles": "CCn1c(-c2nonc2N)nc2cncc(CNC3CCNCC3)c21.Cl", "note": "[SB-747651]", "%Inh": 12}
{"smiles": "COc1cc2nccc(Nc3ccc(Oc4ccccc4)cc3)c2cc1OC.Cl", "note": "[GI261656]", "%Inh": 18}
{"smiles": "Cl.Cl.NC[C@H](CC1CCCCC1)NC(=O)c1ccc(-c2ccnc3[nH]ccc23)s1", "note": "[GSK1581428]", "%Inh": 27}
{"smiles": "Cc1cccc(-c2nc(Nc3ccncc3)c3sccc3n2)n1", "note": "[GW869641]", "%Inh": 9}
